In the library only some 18% were active in any assay of this set; here they are far more common.
TDP1 block = blocks human tyrosyl-DNA phosphodiesterase 1 | actives 0.28% (n = 350,000) | Q9NUW8 | AID 485290 | Potency, µM (doses to about 130 µM), for the others: top-dose activity change, negative = inhibition, hits mostly inhibitors | recombinant TDP1, AlphaScreen DNA substrate cleavage; note: nearly all actives have a fitted effect of over 40% in size
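Steps: enzyme plus compound, 15 min RT; add biotin/phosphotyrosine-FITC oligonucleotide (15 nM final), react 5 min; add donor/acceptor beads (10 ug/ml final), 10 min; read AlphaScreen. Tdp1 at 1 nM final.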
KAT2A inh = inhibitors of human GCN5L2 histone acetyltransferase; Potency, µM (series often up to 58.9 µM), for inactives: top-dose activity change, negative = inhibition, usual class: inhibitors; actives 0.21% (n = 390,000); Q92830; GCN5L2 HAT assay, ThioGlo1 CoA-SH fluorescence; AID 504327
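Fluorescence readout, Ex340nm/Em540nm: ThioGlo1 (50uM final) reacts with free CoA thiol released as 20nM GCN5L2 acetylates H3(1-25) peptide (75uM) using acetyl-CoA (70uM). Compound and enzyme sat 15 min beforehand; 20 min room-temperature reaction.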
TDP1 cell CPT = growth inhibition of DT40 Tdp1-/-;hTDP1 cells with camptothecin (screen for TDP1 inhibitors); AID 686979; chicken DT40 Tdp1-/-;hTDP1 cells + 20 nM CPT, ATP luminescence, 48 h; actives 12% (n = 420,000); Potency, µM (titrated, usually from 46.2 µM), inactives show top-dose activity change, negative = growth inhibition, most hits filed as inhibitors; note: nearly all actives have a fitted effect of over 55% in size
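Cell growth measured by CellTiter-Glo luminescence after a minimum 48 h, 37 C compound exposure with 20 nM CPT in Tdp1-knockout DT40 cells stably expressing hTDP1, seeded 400/well; qHTS titration format.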
VDR inhibitor = vitamin D3 receptor (human) inhibition. P11473. VDR-SRC2-3 peptide fluorescence polarization, 2 h. Potency, µM, inactives show max response, negative = inhibition, actives largely listed as inhibitors. actives 0.93% (n = 400,000). AID 504847
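The screen uses fluorescence polarization to detect compounds that interfere with recruitment of the SRC2-3 coactivator peptide to VDR; plates are read after 2 h at room temperature.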
DT40 TDP1 no CPT = qHTS for Inhibitors of human tyrosyl-DNA phosphodiesterase 1 (TDP1): qHTS in cells in absence of CPT | actives 15% (n = 420,000) | Potency, µM (doses to about 46.2 µM), for inactives: at the top dose activity change, negative = growth inhibition, usual class: inhibitors | DT40 Tdp1-/- hTDP1 cells, no CPT, ATP luminescence, 48 h; note: nearly all actives have a fitted effect of over 55% in size
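Camptothecin absent (DMSO only). Human TDP1-complemented DT40 knockout cells, 400 cells/well, 37 °C for minimum 48 hr; ATP measured via CellTiter-Glo, 30 min dark incubation, luminescence.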
PLK1 PBD inh = PLK1 (human) polo-box domain binding inhibition | P53350 | Plk1 PBD binding of FITC phosphopeptide, fluorescence polarization | Potency, µM, for the others: max response, negative = inhibition, most hits filed as inhibitors | actives 2.8% (n = 360,000); note: series mostly up to about 57 µM; nearly all actives have a fitted effect of over 65% in size
Target sequence (P53350 whole entry, looked up, the tested form may be a part): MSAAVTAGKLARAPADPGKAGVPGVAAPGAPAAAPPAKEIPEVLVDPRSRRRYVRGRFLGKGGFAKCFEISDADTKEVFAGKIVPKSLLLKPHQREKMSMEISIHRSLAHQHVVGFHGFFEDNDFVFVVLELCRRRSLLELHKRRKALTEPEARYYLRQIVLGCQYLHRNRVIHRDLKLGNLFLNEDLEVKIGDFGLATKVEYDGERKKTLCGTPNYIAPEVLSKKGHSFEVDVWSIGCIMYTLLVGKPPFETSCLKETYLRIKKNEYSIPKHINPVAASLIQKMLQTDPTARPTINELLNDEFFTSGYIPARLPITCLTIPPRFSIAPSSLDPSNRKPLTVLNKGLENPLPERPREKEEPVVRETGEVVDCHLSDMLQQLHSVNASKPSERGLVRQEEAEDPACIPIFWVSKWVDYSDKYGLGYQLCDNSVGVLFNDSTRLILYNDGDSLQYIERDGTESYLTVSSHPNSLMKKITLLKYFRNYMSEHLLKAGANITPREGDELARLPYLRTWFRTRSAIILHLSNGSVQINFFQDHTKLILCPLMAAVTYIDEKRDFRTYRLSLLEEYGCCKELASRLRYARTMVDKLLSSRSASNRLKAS
* hit, by the source's call; ? = inconclusive; . = no result given; [ ] = another dose, or the depositor's remark. Calls come from the whole dose curve; as a rule, active = well fitted curve in the direction sought with a large enough effect; inconclusive = small, poorly fitted or top-dose-only effect, or another doubt; inactive = no such curve, though single readings can be large; an effect the other way counts as inactive or inconclusive. % is set by controls: 0 for no effect and ±100 for the full control effect; potency is the fitted concentration of half-maximal effect.

SMILES	TDP1 block	KAT2A inh	TDP1 cell CPT	VDR inhibitor	DT40 TDP1 no CPT	PLK1 PBD inh
CCCCN(C(=O)c1ccccc1Cl)C(CC(C)C)c1nc2ccccc2[nH]1 (configuration not stated)	.	.	21µM*	.	?	-8%
CCCS(=O)(=O)NC(=O)C1(C)CCCN(C(=O)c2c(F)cccc2F)C1 (configuration not stated)	.	.	-3%	.	-4%	0%
CCOC(=O)N1CCN(C(=O)c2[nH]c(C(F)(F)F)nc2-c2ccccc2)CC1	.	.	16µM*	.	16µM*	-6%
Cc1cccc[n+]1CC(=O)c1ccc([N+](=O)[O-])cc1	.	.	21µM*	0%	16µM*	7%
O=C1CC(c2ccccc2)CC(=O)N1c1ccc(C(F)(F)F)cc1	0%	-11%	-7%	-5%	-12%	-10%
CCCCN(Cc1ccco1)C(=O)C1CCCN(c2ncnc3c2nc2n3CCCCC2)C1 (configuration not stated)	9%	-23%	16µM*	-6%	15µM*	-17%
CCCN1C2=C(C(=O)CC(C)(C)C2)C(c2ccc(F)cc2)C2=C1c1ccccc1C2=O (configuration not stated)	0%	3%	20µM*	-14%	?	12µM*
CCn1c(O)c(C=Nc2ccccc2)sc1=O	3%	-1%	-7%	-5%	1%	-3%
O=C(NCCOCCn1c(=O)oc2ccccc21)Nc1cccc(Cl)c1	2%	-2%	7.3µM*	7%	8.2µM*	.
CN(C)CCC(=O)C(Cc1ccccc1)c1ccccc1 (configuration not stated)	.	.	5.2µM*	45µM*	4.6µM*	4.7µM*
Cc1ccc(N2CC(C(=O)N3CCC(C(=O)Nc4nnc(C(C)(C)C)s4)CC3)CC2=O)cc1 (configuration not stated)	3%	1%	1%	5%	?	-8%
O=C1c2[nH]nc(-c3ccccc3)c2C(c2ccccc2)N1c1cccc(C(F)(F)F)c1 (configuration not stated)	1%[12.3 µM]	-3%	12µM*	-4%	16µM*	.
COc1ccc(NC(=O)CSc2nnnn2C)c([N+](=O)[O-])c1	0%	-4%	11%	18%	-2%	-3%
CCCCN1C(Nc2ccccc2)=NC[C@@H]1CC(C)C	-6%	-9%	?	-12%	?	-7%
N#C/C(=C(/O)c1ccc(Cl)c([N+](=O)[O-])c1)c1nc2ccccc2[nH]1	-1%	-29%	15µM*	11%	?	-10%
Cc1cc(C(=O)CCl)c(C)n1CCc1ccc(Cl)cc1	-8%	-14%	-99%	18µM*	3.7µM*	?
CCOC(=O)/C(=C\c1c[nH]c2ccccc12)NC(C)=O	5%	-10%	?	?	?	21µM*
Cc1ccc(-n2c(SCC(=O)NCc3ccc(F)cc3)nc3c([nH]c4ccccc43)c2=O)cc1	-1%	1%	18µM*	-9%	23µM*	.
O=C(CCc1nnc(CCCc2ccccc2)o1)NCCCC1CCCC1	0%	1%	?	12%	?	-13%
